# Compound activity deposited in PubChem BioAssay by National Center for Advancing Translational Sciences (NCATS).
# The list is not random: actives were taken first. Their share in the collection is about 8.3%.
# HCMV inh: inhibitors of human cytomegalovirus. HFF cells, HCMV-luciferase reporter, 72 h; hits give low values. 410,000 compounds, 4.5% hits. activity change, negative = inhibition, % at 57.5 µM; in the data active = activity change below about -60%; inconclusive = no clear call, values can overlap the other calls; inactive = above about -39%
#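 Screen run at 2 compound doses on HFFs infected with reporter HCMV, MOI 1 PFU/cell. Luciferase activity from cell lysates at 72 h post infection gave inhibition relative to buffer-only and Salinomycin wells.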
# HCV inhibitor: inhibitors of hepatitis C virus infection | Huh7.5.1 HCVcc-Cre infection, luciferase reporter, 44 h | Potency, µM (titrated, usually from 41.8 µM), without a hit: top-dose activity change, negative = inhibition, hits mostly inhibitors | 340,000 compounds, 3.4% hits | AID 651820; note: potency is the fitted concentration of half-maximal effect
#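 A cell-based infection assay in which seeded cells (1,000 per well) receive test compound after 4 h, are inoculated with HCVcc-Cre at approximately 0.5 moi, and are incubated 44 h before luminescence detection.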
# FBPA Giardia inh: blocks Giardia fructose-bisphosphate aldolase activity; A8B2U2; purified Giardia FBPA; Potency, µM (top dose mostly 59.6 µM), inactives show top-dose activity, negative = inhibition, actives largely listed as inhibitors; 290,000 compounds, 0.71% hits; AID 2451; note: potency is the fitted concentration of half-maximal effect; nearly all actives have a fitted effect of over 55% in size
# Target sequence (A8B2U2 whole entry, looked up): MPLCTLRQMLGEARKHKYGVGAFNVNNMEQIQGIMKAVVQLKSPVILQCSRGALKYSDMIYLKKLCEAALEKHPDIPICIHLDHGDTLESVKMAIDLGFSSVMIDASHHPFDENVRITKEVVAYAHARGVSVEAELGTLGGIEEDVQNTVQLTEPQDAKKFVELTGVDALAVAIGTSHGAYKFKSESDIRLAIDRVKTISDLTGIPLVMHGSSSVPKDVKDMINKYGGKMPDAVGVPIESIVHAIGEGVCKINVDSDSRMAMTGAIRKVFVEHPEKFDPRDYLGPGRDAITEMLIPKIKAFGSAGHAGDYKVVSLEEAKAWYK
#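 40 nM FBPA preincubated 10 min at RT with compound (up to 57.5 uM final), then substrate plus GAPDH/TPI/NAD/arsenate coupling and diaphorase/resazurin added. Fluorescence read after 20 min at RT, 525/598 nm.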
# FMDV antiviral: foot and mouth disease virus antiviral activity. FMDV antiviral cell-based qHTS. Potency, µM (highest dose often 57.9 µM), for inactives: at the top dose activity change, negative = inhibition, actives largely listed as inhibitors. 410,000 compounds, 1.2% hits; calls by dose curve; tested in HEK293T cells; note: read-out not given here; potency is the fitted concentration of half-maximal effect; nearly all actives have a fitted effect of over 45% in size
# MARV entry inh: Marburg virus entry inhibition. Marburg virus pseudotyped entry inhibition, cell reporter. Potency, µM (highest dose often 37.8 µM), inactives show top-dose activity change, negative = inhibition, most hits filed as inhibitors. 300,000 compounds, 1.8% hits. AID 540276; calls by dose curve; tested in HEK293 cells; note: potency is the fitted concentration of half-maximal effect
# LASV entry inh: Lassa virus entry inhibition; Lassa virus pseudotype entry inhibition, cell reporter; Potency, µM (titrated, usually from 37.9 µM), for inactives: at the top dose activity change, negative = inhibition, hits mostly inhibitors; 300,000 compounds, 1.2% hits; calls by dose curve; tested in HEK293 cells; note: potency is the fitted concentration of half-maximal effect; nearly all actives have a fitted effect of over 50% in size
# * marks the source's active call; other numbers are inactive results; ? = inconclusive; / = no result given; [ ] = another dose, or the depositor's remark. Unless noted, calls come from the whole dose curve; as a rule, active = well fitted curve in the direction sought with a large enough effect; inconclusive = small, poorly fitted or top-dose-only effect, or another doubt; inactive = no such curve, though single readings can be large; an effect the other way counts as inactive or inconclusive. % is set by controls: 0 for no effect and ±100 for the full control effect.
SMILES,HCMV inh,HCV inhibitor,FBPA Giardia inh,FMDV antiviral,MARV entry inh,LASV entry inh
O=C(Nc1ccc2nc(SCC(=O)N3CCc4ccccc43)sc2c1)c1ccc(Cl)cc1,-93*,/,/,6%,7%[46.1 µM],?
CCOc1ccc(NC(=O)/C=C/c2ccccc2)c([N+](=O)[O-])c1,37,?,1%,22%,-26%,19%
CCCCn1c2c(c(=N)c3c1CCC3)CCC2,-89*,?,6%,?,?,?
CCC(=O)c1ccc(OCC(=O)Nc2nc(-c3cccnc3)cs2)cc1,2,14%,/,0%,2%,?
COc1cc2c(cc1[N+](=O)[O-])-c1ccc([N+](=O)[O-])cc1C2=NO,-94*,/,/,-22%,/,/
Cc1c(Cl)cccc1Nc1nc(N)nc(CN2CCc3ccccc3C2)n1,-22,?,-21%,-4%,-7%,-4%
CCN(CC)CCOC(=O)c1ccc(NC(=O)c2nn(-c3ccc(C)cc3)c(=O)c3c2c2ccccc2n3C)cc1,-100*,/,/,-11%,?,-6%[46.1 µM]
CC1(C)OC(=O)C(=CC2=NCCC2)C(=O)O1,/,/,/,/,0%,/
COc1ccc(N2C(c3ccsc3)=Cc3cc4c(cc3C2c2c[nH]c3ccccc23)OCO4)cc1 (centres undefined),-95*,/,/,-4%,/,/
COc1ccc(N2CCN(C(=O)CCc3c[nH]c4ccccc34)CC2)cc1,-8,-28%,-1%,11%,-5%[46.1 µM],?
CC[N+](CC)(CC)CCOc1ccc(/C=C/c2ccccc2)cc1,-99*,?,/,?,/,/
CCOc1ccc(CCNC(=O)c2ccc3ccccc3n2)cc1OCC,92,11µM*,/,5%,/,/
O=C(Nc1cc(C(F)(F)F)ccc1F)C1CCCC1,16,19%,-6%,22%,1%,-1%
COc1ccc(OCCCC(=O)Nc2cc(S(=O)(=O)N3CCCCC3)ccc2OC)cc1,14,?,/,-13%,/,/
COc1ccc(C)cc1S(=O)(=O)Nc1cccc(-c2ccc(N3CCCC3)nn2)c1,16,/,/,13%,/,1%[46.1 µM]
Cc1onc(-c2ccccc2)c1C(=O)NC(=S)NNC(=O)c1ccccc1O,-70*,?,14%,?,3.2µM*,?
CN(CC(=O)Nc1ccccc1Br)C(=O)CNC(=O)c1ccc(Oc2ccccc2)cc1,-63*,?,/,-6%,/,/
Cc1cccc(NC(=O)c2cccc([N+](=O)[O-])c2O)c1C,?,?,/,0%,?,?
CCOC(=O)N1CCN(C(=O)C2CCN(S(=O)(=O)c3c(C)cc(C)cc3C)CC2)CC1,-107*,-14%,2%,-17%,11%,?
Cc1ccc(/C=C/C(=O)c2ccccc(=O)c2O)c(C)c1,-82*,?,?,?,?,?
O=C(O)c1ccc(Cl)c(N2C(=O)Nc3ccccc3N2O)c1,-61*,-5%,-5%,9%,/,/
CCN(CC)S(=O)(=O)c1ccc(C)c(NC(=S)N2CCN(C/C=C/c3ccccc3)CC2)c1,?,8.9µM*,-20%,?,/,/
O=C(c1ccc2c3c(cccc13)CC2)C1CCCN(Cc2ncc[nH]2)C1 (centres undefined),-4,-21%,2%,-15%,-20%[46.1 µM],?
CCN(CC(=O)Nc1ccc(OC)cc1)C(=O)c1ccccc1Sc1ccccc1C#N,-19,22µM*,/,-6%,?,-18%
Cc1c2ccncc2cc2c1[nH]c1ccccc12,?,6.3µM*,/,4%,?,-29%[46.1 µM]
SMILES,HCMV inh,HCV inhibitor,FBPA Giardia inh,FMDV antiviral,MARV entry inh,LASV entry inh
COc1ccc(S(=O)(=O)N2CCCCCC2)cc1C(=O)N(C)Cc1ccc(F)cc1,-25,-18%,/,-26%,?,?
CCCC(=O)N(C1CC(C)C(C#N)(C#N)C1(C#N)C#N)N(C)C (centres undefined),-90*,?,-4%,16µM*,?,?
CC(C)(C)OC(=O)CC[C@@H](C(=O)NCCCCCCCCCCC(=O)N1CCN(C(=O)OC(C)(C)C)CC1)n1cc(CCCCCNC(=O)OC(C)(C)C)nn1,-14,-14%,/,0%,/,/
O=c1c2ccccc2nc(-c2ccc(Cl)cc2)n1CCCOc1ccccc1F,34,/,/,-4%,14%[46.1 µM],-1%[46.1 µM]
O=S(=O)(c1ccccc1)c1ncc(C(F)(F)F)cc1Cl,-30,?,-3%,11µM*,?,?
COc1ccc(CCNC(=O)CSc2nc3ccccc3nc2Cc2ccc(Cl)cc2)cc1OC,8,/,/,?,/,5%[46.1 µM]
O=C(CCc1ccccc1)NNC(=O)CCc1ccccc1,6,-7%,12%,18%,/,/
Cc1nc(N2CCN(C(c3ccccc3)c3ccccc3)CC2)nc2c1C(=O)CCC2,/,/,8%,/,5%,/
O=C(c1cc(-c2ccccc2Cl)nc2ccc(Br)cc12)N1CCN(c2ccccn2)CC1,-90*,-4%,/,?,?,?
CC(C)CCNC(=O)C1CCN(S(=O)(=O)c2ccc3c(c2)CC(C)N3C(=O)C2CCC2)CC1 (centres undefined),-10,-7%,1%,-22%,-1%[46.1 µM],-22%[46.1 µM]
CCOc1ccccc1NC(=S)N(CCCN1CCOCC1)Cc1cn(C)c2ccccc12,?,?,-5%,-16%,?,?
N=c1c2c(ncn1CCCO)Oc1c(ccc3ccccc13)C2c1ccccc1 (centres undefined),18,11µM*,4%,-27%,/,/
COc1ccccc1Cn1ccn(CC(=O)Nc2c(C)cc(C)cc2C)c(=O)c1=O,3,/,/,0%,/,?
CC(C)Oc1ccccc1C1CC(=O)Nc2cc3c(cc21)OCO3 (centres undefined),-101*,11µM*,?,?,6.5µM*,?
CN=c1scc(-c2ccccc2F)n1/N=C/c1ccc(O)c(O)c1O,-78*,-22%,7.9µM*,3.5µM*,?,?
CCOc1ccc(-c2nc(SCC(=O)Nc3cc(F)ccc3F)n3[nH]c(=O)cc3n2)cc1,23,/,/,-15%,/,-19%[46.1 µM]
CCOc1nc(Nc2ccc([N+](=O)[O-])cc2)nc(NC(C)(C)C)n1,50,?,-9%,-9%,?,?
COc1ccccc1OCCCCN1CCN(c2ccccc2OC)CC1,-15,?,-14%,-19%,-17%,8%
Cc1ccc(-c2ccc(=O)n(CC(=O)NCCN3CCCCC3C)n2)cc1 (centres undefined),-18,-13%,-1%,/,5%,-4%
CCN1C(=S)NC(c2ccccc2)C(C(=O)OC)=C1C (centres undefined),/,/,/,/,-2%[14.2 µM],/
CCN(CC)C(=O)c1ccc(-c2nnc(Nc3ccc(O)cc3)c3ccccc23)cc1,-75*,-26%,-15%,-24%,/,/
O=C(NC1CCCCC1)N1CC(=O)N2[C@H](CO)[C@H](c3ccc(Br)cc3)[C@@H]2C1,-18,/,/,/,/,/
CC(C)C(NC(=O)C(C(C)C)N(C)C)C(=O)N(C)C(C(=O)N1CCCC1C(=O)N1CCCC1C(=O)NCc1ccccc1)C(C)C (centres undefined),-86*,31%,/,-13%,?,?
CCOc1ccc(N2C(=O)C3=C(C(c4ccc(Cl)cc4)=NCCN3)C2c2cccnc2)cc1 (centres undefined),-31,?,9%,-3%,11µM*,?
